LEDGF integ inh = blocks HIV-1 LEDGF/p75-dependent DNA integration; TR-FRET IN-LEDGF/p75 DNA integration, Eu/Cy5; inhibition, % at 3.7 µM; 370,000 compounds, 0.64% hits;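 active = inhibition above the screen-wide mean plus 3 SD, cut at about 13% in these data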;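 also: signal is the Cy5 over europium emission ratio at 671 and 618 nm; 0% = plate median of compound wells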
MBD2 DNA inh = inhibitors of human MBD2 binding to methylated oligonucleotide | Q9UBB5 | TR-FRET | inhibition, % at 4.4 µM | 370,000 compounds, 0.31% hits | AID 686964; in the data active = inhibition above about 13%
UHRF1 MBD2 ctr = human UHRF1 methylated DNA binding inhibitors | Q96T88 | UHRF1 binding to methylated oligo, TR-FRET | inhibition, % at 4.4 µM | 370,000 compounds, 0.75% hits | AID 687016; in the data active = inhibition above about 21%;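 also: UHRF1 SRA domain binding a hemimethylated CpG hairpin DNA probe; 0% = median of test compound wells and 100% = reference inhibitor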
PRMT1 inh = PRMT1 (human) inhibition, primary screen. recombinant PRMT1, activity-based probe fluorescence polarization. inhibition, % at 2.79 µM. 370,000 compounds, 1.3% hits. AID 652257. Q99873;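 active = inhibition above about 21% made by adding two undisclosed values, limit read from the data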
* marks the source's active call; other numbers are inactive results. Compounds with a hit are over-represented: about 2.5% of the library has one in this group of screens.

SMILES	LEDGF integ inh	MBD2 DNA inh	UHRF1 MBD2 ctr	PRMT1 inh
Nc1[nH]n(-c2ccccc2)c(=O)c1N=Nc1ccc2ncsc2c1	-11	-5	-10	23*
C=CCn1c(SCC(=O)Nc2ccc(-c3nc4ccc(C)cc4s3)cc2)nnc1-c1ccccc1	0	2	2	4
COCCn1c(SCC(=O)Nc2sccc2C(N)=O)nnc1-c1ccncc1	1	1	-3	2
OCCN1CCN(C(=S)c2ccc(Br)cc2)CC1	1	-3	-2	22*
COc1ccc([C@H]2CC(=O)C[C@@H](CCn3nnc4ccccc43)O2)cc1	2	0	1	-4
Cc1ccc(C(C)C)cc1S(=O)(=O)Nc1ccncc1	-1	-5	28*	0
CCN(c1ccccc1)S(=O)(=O)c1cc(C(=O)OCC(=O)c2c(N)n(C)c(=O)n(C)c2=O)ccc1C	1	12	32*	4
CC(C(=O)OCC(=O)c1ccc([N+](=O)[O-])cc1)N1C(=O)C2C3CCC(C3)C2C1=O (stereo not given)	-1	-2	1	11
Cc1ccc(S(=O)(=O)c2ccc([N+](=O)[O-])o2)cc1	10	4	4	76*
CCN(CC)S(=O)(=O)c1ccc(Cl)c(C(=O)Nc2cc(C)nn2-c2ccccc2)c1	3	0	65*	-2
CC(=O)N1c2ccccc2N2C(c3c(C)c(C)cc(C)c3C)=NON12	2	3	4	-2
COc1cccc(CNC(=S)Nc2ccc3c(c2)c(=O)n(C)n3Cc2ccccc2)c1	-3	-5	-4	0
Cc1ccccc1-n1c(SCC(=O)N2CCOCC2)nc(O)c(Cc2ccccc2)c1=O	-2	9	2	24*
CCC(=O)OCOc1ccc(/C=C2/CCC(CN(C)C)C2=O)cc1 (stereo not given)	7	1	-3	37*
CCN(CC)CCNC(=O)c1cc(-c2ccco2)nc2ccccc12	4	0	-5	7
COc1ccc(CN2CCNC(=O)C2CC(=O)N(C)CC2CCOCC2)cc1C (stereo not given)	3	0	31*	-1
Cc1ccc(C(=O)NC(=S)NNS(=O)(=O)c2ccc(C)cc2)cc1	-2	-1	-6	23*
CCOC(=O)c1c(C)n(O)c2ccc(Cl)cc2c1=O	-2	7	25*	2
COCc1cc(N2CCCC2)nc(-c2ccccc2)n1	0	-5	-1	-6
CCn1c(=O)cc(SCC(=O)NCCCN2CCC(C)CC2)c2ccccc21	4	0	-2	-2
CC(Nc1ccc2c(c1)OCCO2)C(=O)N1CCc2ccccc21 (stereo not given)	0	1	0	0
CCOc1ccc(OCCCC(=O)N2CCN(S(=O)(=O)c3ccc(Cl)cc3)CC2)cc1	32*	8	0	5
O=C(O)CCN(Cc1ccccc1)S(=O)(=O)c1ccc(Cl)cc1F	5	2	7	-1
CCN(CC)C(=O)c1sc(N2C(=O)Nc3ccccc3N2O)c(C(=O)OC)c1C	-1	4	2	2
O=C(c1cccc(C(F)(F)F)c1)c1c[nH]c(C(=O)NCC2CCCO2)c1 (stereo not given)	1	2	24*	-1
SMILES	LEDGF integ inh	MBD2 DNA inh	UHRF1 MBD2 ctr	PRMT1 inh
C(#Cc1ccccc1)C[N+]1(CC#Cc2ccccc2)CCCC1	-1	-2	1	-2
COc1ccc(C2(C(=O)Nc3ccc(S(=O)(=O)Nc4nc(C)cc(C)n4)cc3)CCCC2)cc1OC	4	5	43*	4
Cc1ccc(C(=O)NN2C(=O)/C(=C/c3cn(C)c4ccccc34)SC2=S)cc1	0	0	4	7
CN(C)S(=O)(=O)N1CCN(CC(=O)Nc2ccc(Br)cc2)CC1	-6	5	22*	2
CC(C)N(Cc1ccccc1)C(=O)/C=C/c1ccccc1[N+](=O)[O-]	3	3	28*	3
Cc1ccc(C2=CC(=O)CC(C)(C)C2=O)cc1	-1	0	-1	-2
O=C(CCCN1C(=O)c2ccccc2C1=O)NCCc1ccc(OC(F)F)cc1	0	2	2	-1
Cc1sc2ncn(CC(=O)NCc3ccco3)c(=O)c2c1-c1ccc(F)cc1	12	5	6	24*
COc1ccccc1Cc1c(C(C)(C)C)nc2c(C)cc(Br)cn12	0	2	23*	13
COc1ccc(C(=O)NC2CCCc3c2cnn3-c2cc(F)cc(F)c2)c(OC)c1OC (stereo not given)	1	-2	-2	-1
CCc1sc(C(=O)NCc2ccco2)cc1Br	13	2	26*	1
O=C(O)CC1CCC(=C(Cl)Cl)C1 (stereo not given)	-1	-2	1	4
COc1ccc(S(=O)(=O)Nc2cccc(S(=O)(=O)N(C)C)c2)cc1[N+](=O)[O-]	0	8	23*	4
CCOc1ccc(S(=O)(=O)NCc2cccnc2)cc1NC(=O)c1ccccc1	3	-4	1	-3
COc1ccc(Cc2c(C3CCCCC3)nc3c(C)cc(Br)cn23)c(C)c1	-2	4	1	11
COC(=O)C1C(O)=C(C=Nc2ccccc2)C(=O)CC1(C)C (stereo not given)	1	1	-2	0
Cc1cccc(C(=O)N[C@H](C(=O)Nc2ccc3c(c2)OCO3)C(C)C)c1	-3	-1	-2	1
Cc1ccccc1NC(=O)C(C)OC(=O)CNS(=O)(=O)c1ccc(C#N)cc1 (stereo not given)	-1	4	-2	-4
CCn1c(=S)[nH]c2scc(-c3cccs3)c2c1=O	-3	4	2	23*
COc1ccc(N2CCN(C(=O)CCc3c[nH]c4ccccc34)CC2)cc1	8	1	2	1
COc1cc(NC(=O)[C@@H](Cc2ccccc2)NC(=O)[C@H]2O[C@@H](n3ccc(N)nc3=O)[C@H](O)[C@@H]2O)cc(OC)c1OC	-5	-4	0	4
CCCCc1ccc(-n2c(Cc3cccs3)n[nH]c2=S)cc1	-2	0	-2	21*
Cc1ccc(N=CC2=C(O)CC(C)(C)CC2=O)nc1	1	-2	1	-3
O=C(c1ccccc1)N1CCN(Cc2ccccc2)CC1	4	1	4	-2
O=C(O)c1ccnc(SCC(=O)c2ccccc2)c1	-3	9	9	23*
SMILES	LEDGF integ inh	MBD2 DNA inh	UHRF1 MBD2 ctr	PRMT1 inh
Cc1ccc(NC(=O)c2ncn(CC(=O)N3CCN(c4ccccn4)CC3)n2)cc1C	-2	4	-1	5
N#Cc1ccccc1CN1C(=O)S/C(=C/c2cccn2-c2ccc(C(=O)O)cc2)C1=O	5	9	10	6
CC1=C/C(=C\c2ccc(Br)o2)C(=O)O1	11	16*	53*	4
O=C(O)COCC(=O)NCc1csc2ccccc12	-2	1	4	5
CC(NC(=O)Cc1cccs1)c1ccc2c(c1)OCO2 (stereo not given)	-4	5	5	5
CC(NC(=O)C1CCN(CCOc2ccc(Cl)cc2)CC1)c1cccc2ccccc12 (stereo not given)	-4	0	25*	-3
C=CCN=Cc1sc2ccc(OCC)cc2c1O	1	-9	-1	24*
